Here are results for 37 molecules from PubChem BioAssay.

The source made the active and inactive calls.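 Rule for the calls: active = growth inhibition above 50% at the single 2 µM test dose, taken to imply half-maximal potency below 2 µM; inactive = the rest.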

This assay can be described thus: antimalarial activity against Dd2 strain (AID 2302).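 Note: 0% = DMSO untreated growth and 100% = chloroquine plus artemisinin killed control.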 Particulars: P. falciparum Dd2 in RBCs, LDH growth readout, 72 h; at 2 µM; active compounds read high.
On to `CN(C)CCCNCc1ccc(-c2ccc(C(F)(F)F)cc2)cc1`, for which the growth inhibition is 35% (inactive). Consider `Fc1ccccc1COc1ccc(Nc2ncnc3ccc(-c4nnc(C(F)(F)F)o4)cc23)cc1Cl`, for which the growth inhibition is 46% (inactive).

In the case of `O=C(Nc1ccc([N+](=O)[O-])cc1)c1nn(-c2ccccc2)cc1N=Cc1cccc(O)c1`, the growth inhibition is 37% (inactive). For the molecule `Cc1cccc2[nH]c(-c3ccc(-c4ccc(NC(=O)N[C@@H]5C[C@H]5c5ccccc5)cc4)cc3)nc12`, the growth inhibition is 3% (inactive). Turning to `O=c1cc(NCCCCNCc2ccc(Br)c(Br)c2)[nH]c2ccccc12`, the growth inhibition was 14% (inactive). For `O=S1N=C(NCCCN(Cc2cccs2)c2ccccn2)C(NCc2ccccc2)=N1` (configuration not stated), the growth inhibition is 25% (inactive). To `COc1ccccc1NC(=O)NC1CCN(CCCCCNC(=O)/C=C/c2ccc(Cl)c(Cl)c2)CC1` belongs 15% (inactive); to `CC(=O)Oc1cc(C)ccc1C1CCN(CCCCNC(=O)c2ccc(-c3ccc(C(F)(F)F)cc3)cc2)CC1`, 94% (active). Under `O=c1cc(NCCCNCc2csc(Br)c2Sc2ccc(Cl)cc2)[nH]c2ccccc12` stands 83% (active). In the case of `Cc1cccc2[nH]c(-c3ccc(-c4cccc(NC(=O)Nc5ccsc5)c4)s3)nc12`, the growth inhibition was 29% (inactive). To `CCCCCCP(=O)(COc1ccc(CCN(CC(O)COc2cccc3[nH]c(C(N)=O)cc23)CC(O)COc2cccc3[nH]c(C(N)=O)cc23)cc1)OCCCC` (configuration not stated) belongs 97% (active); to `COc1ccc(-c2csc3ncnc(Cl)c23)cc1`, 97% (active); to `C[C@H](Cc1ccc(Oc2ccc(C[C@@H](C)NC[C@H](O)c3cccc(Cl)c3)cc2)cc1)NC[C@H](O)c1cccc(Cl)c1`, 96% (active). Under `CCCCCCCN1CC[C@@H](CCCc2ccnc3ccc(OCCN4CCNCC4)cc23)[C@@H](CC)C1` stands 98% (active); under `O=C(Cc1ccc(-c2ccccc2)cc1)N[C@H]1CCN(Cc2ccc(OCCCN3CCCCC3)cc2)C1`, 27% (inactive); under `Cc1cc(C)n(-c2nc(Nc3cccc(C(F)(F)F)c3)nc(-n3nc(C)cc3C)n2)n1`, 88% (active). In the case of `O=C(NCc1cccc(F)c1)Nc1cccc(-c2ccc(-c3nc4ccc(F)cc4[nH]3)cc2)c1`, the growth inhibition is 0% (inactive). Take `NC(=O)C1CCN(Cc2cccc(-c3ccc(-c4nc5ccc(C(F)(F)F)cc5[nH]4)cc3)c2)CC1`: the growth inhibition was 94% (active). As for `CCCC[C@@H](C(=O)NCCc1ccc(Cl)cc1)N1C(=O)CCC1C(=O)Nc1ccc(Cl)c(Cl)c1` (some centres not stated), the growth inhibition was 2% (inactive). With `Nc1ncc(-c2ccc(F)cc2)c2ccc(-c3cccc(F)c3)cc12`, the growth inhibition was 89% (active). Under `c1ccc(CCNCc2ccc(-c3cccc(-c4nc5ccccc5[nH]4)c3)cc2)nc1` stands 87% (active).

`CCCCN1CCN(CCCCNc2c3ccccc3nc3ccccc23)CC1`: the growth inhibition was 5% (inactive). On to `CCCCCCN1CCCN(Cc2ccc(C(=O)Nc3ccc(Cl)cc3)cc2)CC1`, for which the growth inhibition is 54% (active). To `COc1ccc(-c2cccc(NC(=O)c3ccc(C#N)cc3)c2)cc1CN1CCCN(C)CC1` belongs 89% (active); to `CCCCCN1CCCC(NS(=O)(=O)c2ccc(C(=O)Nc3ccc(C(F)(F)F)cc3)cc2)C1` (configuration not stated), 20% (inactive); to `Cc1cc(O)c(CN(C)Cc2ccc(N(C)C)cc2)cc1C(C)C`, 98% (active). To `CNC(=O)CSc1nnc(-c2ccc(C)cc2)c(-c2ccc(C)cc2)n1` belongs 49% (inactive); to `Cc1cc(C)c(NC(=O)NC2CCN(CCCCCNC(=O)/C=C/c3ccc(Cl)c(Cl)c3)CC2)c(C)c1`, 17% (inactive); to `Cn1c(=O)n(C)c2cc(CNCCNc3ccnc4cc(Cl)ccc34)ccc21`, 96% (active).

For `CC(OC(=O)c1ccc(C(=O)NCC2CC2)cc1)C(C)(C)C` (configuration not stated), the growth inhibition was 86% (active). Under `CCc1c(CCNCCCCCCNCCc2ccc([N+](=O)[O-])cc2)ccc(O)c1O` stands 23% (inactive). Turning to `CS(=O)(=O)c1ccc(CCNCc2ccc(-c3cccc(-c4nc5ccccc5[nH]4)c3)cc2)cc1`, the growth inhibition is 99% (active). On to `CC[C@H](C)CNC(=O)c1cncc(-c2cccc(CNCCCc3ccccc3)c2)c1`, for which the growth inhibition is 0% (inactive). Under `Cc1cccc2[nH]c(-c3ccc(-c4cccc(NC(=O)c5ccncc5)c4)cc3)nc12` stands 8% (inactive); under `Cc1cc2nc(/N=C(\N)NC(=O)NC3CCCCC3)nc(C)c2cc1C`, 98% (active).

On to `CN1CCN(CCCN(Cc2ccc(-c3cccc(CNC4CCCC4)c3)cc2)C(=O)/C=C/c2ccccc2)CC1`, for which the growth inhibition was 87% (active). Under `CCNc1cc(C(=O)N[C@@H](Cc2ccccc2)[C@H](O)CNC2CCC(C(C)(C)C)CC2)cc(N2CCCC2=O)c1` (some centres not stated) stands 98% (active).
